Screening data deposited in PubChem BioAssay by National Center for Advancing Translational Sciences (NCATS).
An excerpt weighted towards active compounds, which were near 2.4% of everything screened.
D2 antag – antagonists of human D2 dopamine receptor; hit rate 2% among 340,000; HEK293 TREx D2 cells, calcium flux, dopamine EC80; inhibition, % at 10 µM; in the data active = inhibition above about 30%; inactive = below that, where a call was filed
Target sequence (P14416 whole entry, looked up): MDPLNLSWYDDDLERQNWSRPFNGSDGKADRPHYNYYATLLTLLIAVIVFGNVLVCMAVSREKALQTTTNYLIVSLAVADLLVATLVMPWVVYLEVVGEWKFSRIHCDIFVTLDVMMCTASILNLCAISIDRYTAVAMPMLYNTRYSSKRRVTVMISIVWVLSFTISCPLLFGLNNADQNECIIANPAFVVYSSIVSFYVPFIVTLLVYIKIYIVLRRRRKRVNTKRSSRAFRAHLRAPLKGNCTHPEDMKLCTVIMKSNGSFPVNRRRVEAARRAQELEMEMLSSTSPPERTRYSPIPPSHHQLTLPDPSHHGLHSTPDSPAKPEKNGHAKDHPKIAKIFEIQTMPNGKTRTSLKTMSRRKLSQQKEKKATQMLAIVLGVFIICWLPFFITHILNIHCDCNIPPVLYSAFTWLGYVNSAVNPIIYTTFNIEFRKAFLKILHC
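Inhibition of EC80 dopamine-driven calcium flux, recorded kinetically, defines activity here; cells are a tetracycline-induced HEK293 T-REx line expressing force-coupled D2.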
D2 PAM-1 – human D2 receptor positive allosteric modulation | P14416 | DiscoveRx D2 beta-arrestin cells, luminescence, 90 min; 100% = 57 uM dopamine signal | potentiation, % (concentration not given with the values) | hit rate 0.23% among 360,000 | AID 624464; in the data active = potentiation above about 50%
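PathHunter beta-arrestin assay in DiscoveRx D2 cells. Compounds were added with an EC20 of dopamine (50 nM final) for 90 min at 37 deg C. Luminescence was read 1 h after detection reagent, with 57 uM dopamine as the EC100 control.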
D2 PAM-2 – positively modulates the human D2 dopamine receptor allosterically. P14416. HEK293 T-REx D2, calcium flux, EC20 dopamine potentiation. potentiation, % at 10 µM. hit rate 0.34% among 340,000;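 active = potentiation over 3 SD above the plate norm, cut at about 30% in these data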
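Cells plated with tetracycline inducer and held overnight at 30 C; calcium dye loaded 30–90 min at room temperature; baseline taken, compound added and read 180 s; EC20 dopamine then added and read 180 s.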
D2 ag-1 – activates the human D2 dopamine receptor | DiscoveRx PathHunter D2 beta-arrestin, luminescence, 90 min; 100% = 57 uM dopamine signal | P14416 | activation, % (concentration not given with the values) | hit rate 0.084% among 360,000; in the data active = activation above about 40%
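Agonist mode: compounds alone added to overnight-plated D2 PathHunter cells for 90 min at 37 C, with 57 uM final dopamine (EC100) defining full response. Beta-arrestin recruitment detected by chemiluminescent reagent, read after 1 h at ambient temperature.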
D2 ag-2 – activates the human D2 dopamine receptor; P14416; HEK293 T-REx D2 cells, calcium flux agonist mode; activation, % at 2 µM; hit rate 0.53% among 340,000; AID 485358;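 active = activation over 3 SD above normal in the single-dose calcium agonist read, cut at about 30% in these data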
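Agonism is scored from calcium flux in a force-coupled, inducible HEK293 cell line expressing D2, read kinetically for 180 s after compound addition against dopamine controls.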
Of the large screens only hits and unclear results are named; the others gave an inactive call.

CCOC(=O)N1CCC(NC(=O)C2CCN(S(=O)(=O)c3cccc4cccnc34)CC2)CC1	D2 antag 51
COc1ccc(CCN(C)CCCC(C#N)(c2cc(OC)c(OC)c(OC)c2)C(C)C)cc1OC (stereo not drawn)	D2 antag 45
COc1ccccc1NC(=O)Nc1cc(F)ccc1F	D2 antag 32
Cc1cccc(N2CCN(CC3CCCCC3)CC2)c1C	D2 antag 73
COc1ccc(C(=O)NCCCn2ccnc2)cc1	none
c1ccc(C2C3=C(CCCC3)Nc3ncnn32)cc1 (stereo not drawn)	D2 antag 31
CN(Cc1ccco1)c1ncnc2ccc(-c3ccc4c(ccn4C)c3)cc12	none (no result: D2 PAM-1, D2 ag-1)
COc1ccccc1NC(=O)C(C)Sc1nnc2ccccn12 (stereo not drawn)	none
CCN(CC)C(=O)COCc1cc(-c2ccc3c(c2)OCO3)on1	none
O=C1C(=Cc2ccncc2)CCCc2ccccc21	none (no result: D2 antag, D2 PAM-2, D2 ag-2)
O=C(NC1CCN(Cc2ccccc2)CC1)c1ccccc1	D2 antag 73.8
CC(C)N(C(=O)CN1C(=O)C(=O)c2ccccc21)c1ccccc1	D2 antag 36
Cc1ccc(-c2nc3cnccn3c2Nc2ccc3c(c2)OCO3)o1	D2 antag 35.5
O=S(=O)(/C=C/C=C/S(=O)(=O)c1ccccc1)c1ccccc1	none (no result: D2 antag, D2 PAM-2, D2 ag-2)
S=C(Nc1ccc(Cl)cc1)c1nc2ccccc2s1	none
Clc1cccc(OCCn2cncn2)c1Cl	none (no result: D2 antag, D2 PAM-2, D2 ag-2)
Cc1c(C(=O)CN2CCSCC2)c2ccccc2n1C	none
COc1ccccc1N1CCN(CCCCOc2c(OC)cccc2OC)CC1	D2 antag 78.4
COCCn1c(SCC(=O)NC(C)c2ccc(F)cc2)nc2ccccc21 (stereo not drawn)	D2 PAM-2 34
Nc1ccc(C(=O)O)cc1[N+](=O)[O-]	none
CCOc1ccccc1NC(=O)CN1CCc2ccccc2C1	none
CCn1nc(C)c2c(-c3ccccc3)cc(=O)n(C(C)C(=O)NCCc3ccc(Cl)cc3)c21 (stereo not drawn)	none (no result: D2 antag, D2 PAM-1, D2 ag-1)
CC(=O)N(C)c1ccc(OCC(O)Cn2c(C)nc3ccccc32)cc1 (stereo not drawn)	D2 PAM-2 31
COC(=O)c1cc(CN2CCN(c3ccccc3C)CC2)ccc1O	D2 antag 57.9
Cc1csc2nc(CSc3nc4ccccc4o3)c(Br)n12	D2 PAM-2 36
Cc1ncc(CO)c2c1Oc1nc(-c3ccc(F)cc3)nc(SCc3ccc(F)cc3Cl)c1C2	none (no result: D2 antag, D2 PAM-1, D2 ag-1)
CC(C)N(Cc1ccccc1)C(=O)COC(=O)C1CCN(c2ccc(C(F)(F)F)cn2)CC1	none
Cc1cccc(NC(=O)Cn2c(=O)n(CC3CCC(C(=O)NCCc4ccccc4)CC3)c(=O)c3ccccc32)c1 (stereo not drawn)	none (no result: D2 antag, D2 PAM-1, D2 ag-1)
c1ccc(N2CCN(c3nc4ccccc4n4nnnc34)CC2)cc1	none
O=C(c1cnccn1)N1CCCC(N2CCN(c3cccc(Cl)c3)CC2)C1 (stereo not drawn)	D2 ag-2 36.8
COC(=O)c1ccc(C(=O)OC)c(NC(=O)CSCc2ccccc2Br)c1	D2 antag 45
CCOC(=O)c1c(C)n(-c2ccc(C)cc2)c2ccc(O)c(CN(C)C)c12	D2 antag 40
COC(=O)c1ccccc1NC(=O)NCc1ccc2c(c1)OCO2	D2 antag 34
Cc1ccc(C(=S)N2CCN(Cc3ccccc3)CC2)cc1	D2 antag 65
COc1ccc(N2CCN(C(c3cccs3)C(C)NC(=O)C(=O)N3CCOCC3)CC2)cc1 (stereo not drawn)	none
O=c1[nH]c2ccccc2nc1/C=C(\O)c1cccs1	D2 ag-2 65.0
C(=C\c1ccccc1)/C=N/N1CCN(Cc2ccccc2)CC1	D2 antag 40.0
Cc1sc(NC(=O)CSc2nc(N)n(CC(=O)c3ccccc3)n2)c(C#N)c1C	D2 ag-2 32.7
COc1ccc(/C=C2\COc3ccccc3C2=O)cc1OC	none
Cc1ccc(S(=O)(=O)Nc2nc3c(s2)C(=O)CC(C)(C)C3)cc1	none
COC(=O)[C@@]1(Cc2ccc(F)cc2)[C@H]2c3cc(C(=O)N4CCCC4)n(CCc4ccc(O)c(O)c4)c3C[C@H]2CN1C(=O)c1ccccc1	D2 antag 96, D2 ag-2 87 (no result: D2 PAM-1, D2 ag-1)
N#Cc1c2c(c(NCc3ccco3)n3c1nc1ccccc13)CCC2	none
CCOc1ccc(S(=O)(=O)N(C(=O)c2ccco2)c2cc3sc(=O)oc3c3ccccc23)cc1	D2 PAM-1 150, D2 ag-1 inconclusive
Cc1cc(C)c2c(=O)[nH]c(SCC(=O)N(C)C)nc2n1	D2 PAM-2 37
CCOC(=O)c1cc(CC)sc1NC(=O)c1ccc([N+](=O)[O-])c(N2CCOCC2)c1	none
CCC1Oc2nc(SC)nnc2-c2ccccc2N1C(=O)c1ccccc1 (stereo not drawn)	D2 antag 34
O=C(NCc1cccnc1)c1ccc(-c2ccccc2[N+](=O)[O-])o1	D2 antag 85
COc1ccc(OCC(=O)Nc2ccc(-c3nc4cc(C)cc(C)c4o3)cc2)cc1	none (no result: D2 antag, D2 PAM-1, D2 ag-1)
CC(C)Oc1ccc(CNC(=O)c2ccc3c(c2)N(C)CCS3)cc1	D2 antag 46.6
Cc1ccc(-c2noc(CN(C3CCCCC3)S(=O)(=O)c3ccc(Cl)cc3)n2)cc1	none (no result: D2 antag, D2 PAM-1, D2 ag-1)
Cc1cc2c([nH]c3ccccc32)c2c1OC(C)(C)C=C2	D2 antag 43
Cc1csc(SCC(=O)Nc2ccccc2C)n1	none
Cc1ccc(N2CC(C(=O)Nc3ccc4c(c3)OCO4)CC2=O)cc1 (stereo not drawn)	none
COc1cccc(C(=O)O/N=C(\N)c2ccncc2)c1	D2 PAM-1 59
Cc1ccc(NC(=O)CSCc2c(C)noc2C)cc1C	none
CCCCCn1c(NCc2ccco2)nc2ccccc21	D2 antag 34.0
CCOc1cc(/C=C2\COc3ccccc3C2=O)cc(Br)c1OCC(=O)N(C)C	D2 antag 44.5
O=C(O)CCn1c(SCCOc2ccccc2)nc2ccccc21	none (no result: D2 antag, D2 PAM-2, D2 ag-2)
CN(C)C(CNC(=O)c1ccc(-c2ccccc2)cc1)c1ccccc1 (stereo not drawn)	D2 antag 31
O=C(C1CCN(CC2CC=CCC2)CC1)N(CCc1ccccc1)Cc1ccccc1 (stereo not drawn)	none
Cc1nc(Nc2cccc(O)c2)c2oc3ccccc3c2n1	D2 antag 32.6
CCOc1ccccc1N1CCN(Cc2cn[nH]c2-c2ccc(F)cc2)CC1	D2 antag 80.9
O=C(CN1CCN(c2ccccn2)CC1)Nc1nc2ccccc2s1	none
